Bioassay records from PubChem BioAssay.
An excerpt weighted towards active compounds, which were near 4.6% of everything screened.
DAX1 inh-1: DAX1 (NR0B1) inhibitors on StAR promoter, primary screen, cell-based, luminescence, SF-1 (NR5A1), full-length DAX-1 | 1.1% of 370,000 active | AID 652010, 2013 | HEK293T StAR-luciferase reporter, SF-1/DAX-1 repression relief | inhibition, % at 6.8 µM;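 active = inhibition above the mean over all tested compounds plus 3 SD, cut at about 3.6% in these data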;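 also: higher inhibition means more luminescence from relief of DAX-1 repression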
DAX1 inh-2: DAX1 (NR0B1) inhibitors, primary screen, cell-based, HEK293, Gal4-DAX1, luciferase luminescence | HEK293 Gal4-DAX1 luciferase reporter | Nuclear receptor subfamily 0 group B member 1 (Homo sapiens), P51843 | inhibition, % at 6.75 µM | 0.99% of 340,000 active;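 active = inhibition above the mean over all tested compounds plus 3 SD, cut at about 4.2% in these data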;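 also: inhibition shows as a rise in luminescence from relieved DAX1 repression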
ssDAF-12 act: S. stercoralis DAF-12 nuclear receptor activators, primary screen, cell-based, luminescence, HEK293, GRIP1 co-expression, lit1-tk-luc; Nuclear hormone receptor DAF-12 (Strongyloides stercoralis); HEK293 ssDAF-12/GRIP1 lit1-tk-luc reporter; % of 3 µM dafachronic acid response; activation, % at 6.8 µM; 1% of 370,000 active;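 active = activation above the mean over all tested compounds plus 3 SD, cut at about 0.9% in these data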
Wee1 stabilizer: Wee1 degradation inhibitors, primary screen, cell-based, HeLa, Wee1K328M-luciferase, luminescence | Wee1-like protein kinase (Homo sapiens), P30291 | 1.2% of 220,000 active | HeLa Luc-Wee1K328M stability; 100% = proteasome inhibitor MG132 effect | reporter increase, % at 5 µM;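 active = activation above the mean of all tested compounds plus 3 SD, set per screening run, cut at about 8.8% in these data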;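 also: cells exposed to compound for 20 h before luminescence read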
Target sequence (P30291 whole entry K328M): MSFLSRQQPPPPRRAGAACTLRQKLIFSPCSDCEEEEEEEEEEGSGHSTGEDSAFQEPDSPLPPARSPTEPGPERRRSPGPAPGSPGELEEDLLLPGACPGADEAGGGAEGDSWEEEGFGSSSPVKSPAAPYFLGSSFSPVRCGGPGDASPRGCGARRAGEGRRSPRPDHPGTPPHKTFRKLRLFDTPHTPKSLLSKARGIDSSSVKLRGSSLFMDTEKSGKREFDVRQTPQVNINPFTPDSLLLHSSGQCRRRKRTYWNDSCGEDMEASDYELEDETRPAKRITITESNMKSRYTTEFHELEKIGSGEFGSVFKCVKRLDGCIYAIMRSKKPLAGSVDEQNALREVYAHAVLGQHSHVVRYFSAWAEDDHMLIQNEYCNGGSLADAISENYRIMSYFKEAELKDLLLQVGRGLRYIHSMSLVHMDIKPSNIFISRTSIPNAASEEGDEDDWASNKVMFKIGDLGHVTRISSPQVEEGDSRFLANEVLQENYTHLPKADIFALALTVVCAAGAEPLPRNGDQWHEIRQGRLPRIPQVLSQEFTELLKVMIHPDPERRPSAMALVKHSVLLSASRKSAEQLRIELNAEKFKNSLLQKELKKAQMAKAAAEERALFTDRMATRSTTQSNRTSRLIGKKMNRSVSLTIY
hgDAF12 agonist: H. glycines DAF-12 receptor agonists, primary screen, cell-based, luminescence, HEK293, GAL4 fusion, UAS-luciferase; Nuclear hormone receptor DAF-12 (Heterodera glycines), GAL4 fusion; 1.8% of 370,000 active; HEK293 GAL4-hgDAF12 UAS-luciferase reporter, agonist luminescence; normalized to butyrate control; activation, % at 6.8 µM;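 active = activation above a cutoff set at the mean of all screened compounds plus 3 SD, cut at about 10% in these data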
hcDAF-12 act: H. contortus DAF-12 nuclear receptor activators, primary screen, cell-based, luminescence, HEK293, lit1-tk-luc reporter | activation, % at 6.8 µM | 1.4% of 370,000 active | HEK293 hcDAF-12 lit1-tk-luc reporter; 0% DMSO, 100% Δ7-dafachronic acid | AID 652067, 2013;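 active = activation above the mean of all tested compounds plus 3 SD, cut at about 5.5% in these data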
Of the large screens only hits and unclear results are named; the others gave an inactive call.

COc1ccc(-c2ccc(SCC(=O)NC3CCCCC3)nn2)cc1	none (no result: Wee1 stabilizer)
Cc1cc(OCc2cc(C(=O)N(C)C3CCOC3)no2)cc(C)c1Cl (centres undefined)	hgDAF12 agonist 11 (no result: Wee1 stabilizer)
O=C(Nc1cccc(C(=O)O)c1)/C(=C\c1ccccc1)NC(=O)c1ccco1	none (no result: Wee1 stabilizer)
O=C(CSc1ncn[nH]1)N1CCN(S(=O)(=O)c2ccccc2)CC1	Wee1 stabilizer 10.8
Cc1ccc(CNC(=O)C2CCC(=O)N(CCc3ccc(Cl)cc3)C2)s1 (centres undefined)	ssDAF-12 act 1.1 (no result: Wee1 stabilizer)
CCOC(=O)N1CCN(C(=O)Cn2cc3c(n2)CCCC3)CC1	Wee1 stabilizer 11
COC(=O)c1cc(C(C)=O)c(C)[nH]c1=O	DAX1 inh-2 5.9
CC(=O)Nc1nc(COc2ccccc2)cs1	hgDAF12 agonist 13.2
CN(C)S(=O)(=O)c1cc(NC(=O)COC(=O)CC2Sc3ccccc3NC2=O)ccc1Cl (centres undefined)	none (no result: Wee1 stabilizer)
O=C(N/N=C/c1ccc2c(c1)OCO2)c1ccc(Cl)cc1Cl	none (no result: Wee1 stabilizer)
COc1ccccc1N1CCN(S(=O)(=O)CCNC(=O)CC2CCCC2)CC1	none (no result: Wee1 stabilizer)
O=C(NC(=S)NCc1ccccc1)c1cccnc1	ssDAF-12 act 1.0
Cc1ccc(NC(=O)CSc2nnc(-c3cccnc3)o2)c(C)c1	DAX1 inh-2 4.4 (no result: Wee1 stabilizer)
CCCCN1CC(=O)N2[C@H](C[C@@]3(C)c4ccccc4N(S(=O)(=O)c4ccccc4)[C@@H]23)C1=O	none (no result: DAX1 inh-2, Wee1 stabilizer)
COc1ccc(C(C)=O)cc1COC(=O)Cc1n[nH]c(=O)c2ccccc12	DAX1 inh-2 5.3
O=C(COc1ccccc1[N+](=O)[O-])Nc1ccc2c(c1)CCC2	DAX1 inh-1 4.5 (no result: Wee1 stabilizer)
N#CC1(NC(=O)CSc2nnc(Nc3ccccc3F)s2)CCCC1	none (no result: Wee1 stabilizer)
O=C1N=C(N2CCCCC2)S/C1=C\c1ccccc1F	DAX1 inh-2 4.3 (no result: Wee1 stabilizer)
CC(C)(C)c1ccc(C(=O)NC(=S)N2CCCCCC2)cc1	none (no result: Wee1 stabilizer)
CCN1CCN(c2ccc(NC(=O)c3ccc4c(c3)OCO4)cc2)CC1	hgDAF12 agonist 12
Cc1ccc(NC(=O)c2ncc(Cl)c(Cl)c2Cl)cc1C	hcDAF-12 act 5.9
Cc1ccc(NC(=O)CCSc2ccccn2)cc1	DAX1 inh-1 4.4, DAX1 inh-2 4.2, hgDAF12 agonist 11
c1cc(-c2cccs2)nc(-c2cccs2)c1	none
Cc1csc(-c2nc3ccccc3n2C(C)c2nc3ccccc3[nH]2)c1 (centres undefined)	hcDAF-12 act 5.7 (no result: DAX1 inh-2, Wee1 stabilizer)
c1csc(-c2noc(CN3CCOCC3)n2)c1	DAX1 inh-2 4.7
O=c1c2cc3cc(Cl)ccc3nc2ncn1N1CCCCC1	ssDAF-12 act 0.9 (no result: DAX1 inh-2, Wee1 stabilizer)
N/C(=N\OC(=O)c1ccc(Br)cc1)c1ccccc1	hgDAF12 agonist 12
O=C(c1ccc(F)cc1F)N1CCN(S(=O)(=O)c2ccc3c(c2)OCCO3)CC1	none (no result: Wee1 stabilizer)
O=C(O)CCc1ccc(-c2cccs2)n1NC(=O)c1ccc(O)cc1	none
CC1CCCN(C(C(=O)Nc2ccc3c(c2)OCO3)c2ccccc2)C1 (centres undefined)	hcDAF-12 act 6.3 (no result: Wee1 stabilizer)
O=C1CCCCCN1CP(=O)(O)CN1CCCCCC1=O	hgDAF12 agonist 13.1
COCCNC(=O)C1(C)CCCN(C(=O)c2ccc(C#N)cc2)C1 (centres undefined)	none (no result: DAX1 inh-2, Wee1 stabilizer)
O=C1C2CCC(C2)C1CN1CCOCC1 (centres undefined)	ssDAF-12 act 1.8 (no result: Wee1 stabilizer)
CNc1ncc(C(=O)c2ccc(Cl)cc2)s1	Wee1 stabilizer 9.6
CCCC(=O)N1CCC[C@]2(CC[C@@H](CCC(=O)N(CC)CC)O2)C1	none (no result: DAX1 inh-2, Wee1 stabilizer)
Cc1ccc(NC(=O)N2CCCCCC2)cc1	DAX1 inh-1 3.9 (no result: Wee1 stabilizer)
O=C(NC(c1ccc(F)cc1)c1ccc2ccccc2n1)C1CCN(Cc2cccc(C(F)(F)F)c2)CC1 (centres undefined)	DAX1 inh-1 3.7 (no result: DAX1 inh-2, Wee1 stabilizer)
Cn1nc(C(F)(F)F)cc1-c1ccc(S(N)(=O)=O)s1	DAX1 inh-2 5.1
CC(=O)Oc1ccc(C2=Cc3ccc(OC(C)=O)cc3OC2C)cc1 (centres undefined)	none (no result: Wee1 stabilizer)
Brc1ccc(-c2nc(-c3ccccc3)no2)o1	ssDAF-12 act 1.4, hgDAF12 agonist 12, hcDAF-12 act 6.1
O=C(Nc1cccc(-c2ccc(N3CCOCC3)nn2)c1)c1ccc(Cl)cc1	none (no result: Wee1 stabilizer)
COc1ccc(S(=O)(=O)N2CCCCC2)cc1NC(=O)COC(=O)c1ccco1	none (no result: Wee1 stabilizer)
CN(CC(=O)Nc1ccccc1Cl)CC(=O)Nc1cccc2ccccc12	none (no result: Wee1 stabilizer)
Cc1[nH]n2c(=O)cc(C(C)(C)C)nc2c1-c1ccccc1	Wee1 stabilizer 9.1
C[C@@H]1CN([C@@H](C)CO)S(=O)(=O)c2ccc(Br)cc2O[C@H]1CN(C)C(=O)c1ccccc1F	none (no result: Wee1 stabilizer)
Cc1ccc(OCc2ccc(C(=O)Nc3nccs3)o2)cc1	none
CCOC(=O)CN1c2ccccc2NC(=O)CC1C (centres undefined)	Wee1 stabilizer 14
CCc1ccc(-c2nc(CCl)cs2)cc1	hgDAF12 agonist 12
CCn1c(NC(=O)/C=C/c2ccc(F)cc2)nc2ccccc21	none (no result: Wee1 stabilizer)
O=C(NCc1cc(Cl)cc(Cl)c1)c1ccc2sc([C@@H]3O[C@H](CO)[C@H](O)[C@H](O)[C@H]3O)nc2c1	none (no result: DAX1 inh-2, Wee1 stabilizer)
COc1ccc(C(=O)Nc2ccc3c(c2)C(=O)N(C)[C@H]2CC[C@H](CC(=O)NCC4CC4)O[C@@H]2CO3)cc1	none (no result: DAX1 inh-2, Wee1 stabilizer)
C(=N\Nc1nc2ccccc2[nH]1)/c1ccccc1	none
COc1ccc2nc(SCC(=O)c3ccco3)[nH]c2c1	Wee1 stabilizer 9.1
COc1ccccc1CN1CN(S(=O)(=O)c2ccccc2)c2nc3ccccc3nc21	hcDAF-12 act 6.1
CC1(C)CC2(CC(C)(C)N1)OC(=O)N1CCc3ccccc3C12C (centres undefined)	DAX1 inh-2 4.2
COc1cc([N+](=O)[O-])ccc1NC(=O)Nc1ccc2c(c1)OCCO2	none
